TIM10 inh = growth inhibitors of isogenic TIM10 control yeast, primary screen, counter-screen for tim10-1 yeast inhibitor project, luminescence, uHTS. S. cerevisiae TIM10 strain growth, BacTiter-Glo luminescence, 24 h. inhibition, % at 10 µM. hit rate 1.4% among 330,000;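 active = inhibition of 40% or more at the single tested concentration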;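 also: wild-type TIM10 isogenic control strain grown at permissive 25 °C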
PfHsp90 yeast 2 = growth inhibition of PfHsp90-expressing yeast, primary screen, antimalarial PfHsp90 inhibitor project, S. cerevisiae, BacTiter-Glo luminescence, single point, set 2 | inhibition, % at 9.4 µM | AID 504621, 2011 | hit rate 0.32% among 310,000 | BacTiter-Glo ATP, 48 h; yeast lacking PDR1 and PDR3 efflux regulators;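 active = every replicate shows inhibition above about 80%, whatever the replicate mean, limit read from the data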;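 also: 0% = DMSO neutral controls and 100% = 20 µM radicicol positive controls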
Mot1-301 SUMO = yeast Mot1-301 growth rescue at high temperature, primary screen, SUMOylation pathway inhibitor project, S. cerevisiae, ATP luminescence, 38.5C | S. cerevisiae Mot1-301 growth rescue; percent above DMSO median, 100 means doubled | growth rescue, % at 18.8 µM | hit rate 1% among 320,000 | AID 2716, 2010;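 active = every valid replicate shows activation above 250% relative to neutral control wells; inactive = the rest, any valid replicate at or below 250%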;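 also: OY570 slx delta 5 strain wells were the positive control but not used for scaling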
tim10-1 inh = growth inhibitors of tim10-1 mutant yeast, primary screen, luminescence, uHTS; S. cerevisiae tim10-1 ts strain growth, BacTiter-Glo, 24 h; inhibition, % at 20 µM; hit rate 2.2% among 330,000;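 active = inhibition of at least 40%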;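 also: mutant grown at 25 °C; 0% = DMSO wells with yeast and 100% = wells holding no yeast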
tim23-1 inh = growth inhibitors of tim23-1 mutant yeast, primary screen, luminescence, uHTS; S. cerevisiae tim23-1 growth, BacTiter-Glo luminescence, 24 h; inhibition, % at 20 µM; hit rate 1.3% among 330,000; AID 463212, 2010;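 active = growth inhibition of the mutant yeast at or above 50%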;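 also: temperature-sensitive mutant grown at 25 °C; plate controls were DMSO-treated mutant yeast for no effect and medium wells lacking yeast for full effect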
tim10-1 confirm = growth inhibitors of tim10-1 mutant yeast, confirmation, single concentration, luminescence, S. cerevisiae; S. cerevisiae tim10-1 ts strain growth, BacTiter-Glo, 24 h; hit rate 56% among 7,400; inhibition, % at 20 µM; shares compounds with tim10-1 inh;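 active = inhibition of yeast growth at or above a set limit in either of two repeat tests at 20 µM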;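 also: tim10-1 mutant grown at permissive 25 °C to find synthetic lethal compounds; 0% = DMSO yeast wells and 100% = medium wells without yeast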
TIM10 conf = growth inhibitors of wild-type TIM10 yeast, confirmation, counter-screen for tim10-1 synthetic lethality project, single concentration, luminescence, S. cerevisiae | shares compounds with TIM10 inh | S. cerevisiae tim10 strain growth, BacTiter-Glo luminescence, 24 h | inhibition, % at 10 µM | hit rate 63% among 4,600 | AID 463215, 2010;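 active = inhibition of yeast growth at or above a set limit in either of two replicates at 10 µM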;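 also: this counterscreen used the strain with wild-type TIM10; 0% = yeast with DMSO and 100% = medium wells lacking yeast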
tim23-1 conf = tim23-1 mutant yeast growth inhibitors, confirmation, luminescence, single concentration. shares compounds with tim23-1 inh. S. cerevisiae tim23-1 growth, BacTiter-Glo luminescence, 24 h. inhibition, % at 20 µM. hit rate 83% among 4,400. AID 463218, 2010;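 active = inhibition above about 39% in either of two replicate wells at 20 µM, limit read from the data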;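 also: temperature-sensitive tim23-1 mutant grown at 25 °C; 0% = DMSO wells with yeast and 100% = medium wells without yeast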
* hit, by the source's call; x = no result shown. Only some compounds are listed: those with a hit (about 4.4% of all), similar ones and a draw of the others.

SMILES	TIM10 inh	PfHsp90 yeast 2	Mot1-301 SUMO	tim10-1 inh	tim23-1 inh	tim10-1 confirm	TIM10 conf	tim23-1 conf
COC(=O)/C(=C1/Oc2cc(C)oc(=O)c2S1)C(F)(F)F	41.2*	-13.3	58.4	57.0*	62.1*	38.9*	41.0*	68.8*
CN1N=C(N)c2cn(C3OC(COP(=O)(O)O)C(O)C3O)c3ncnc1c23 (centres undefined)	x	-8.1	x	x	x	x	x	x
COc1ccc(C2/C=C\CN(C(=O)OCC3c4ccccc4-c4ccccc43)CC(=O)N2Cc2cccc(F)c2)cc1 (centres undefined)	3.8	-18.4	x	16.6	24.4	x	x	x
COc1ccc(NC(=O)C2CC(=O)n3cnnc3S2)cc1 (centres undefined)	33.2	10.0	x	39.5	-2.5	x	x	x
C[C@@H]1CN([C@@H](C)CO)C(=O)c2cc(NS(=O)(=O)c3ccc(Cl)cc3)ccc2O[C@H]1CN(C)Cc1ccncc1	-3.8	-2.3	-13.5	-14.7	5.3	x	x	x
CNS(=O)(=O)c1cccc(C(=O)NCC(C)(C)N2CCCCC2)c1	14.4	19.7	12.4	-4.3	2.5	x	x	x
CCOC(=O)C1=C(COc2ccccc2)NC(=O)NC1c1cccc([N+](=O)[O-])c1 (centres undefined)	5.5	-5.2	493.4	12.1	14.0	x	x	x
CCCNC(=O)c1nnsc1S(=O)(=O)c1ccc(Cl)cc1	75.8*	104.7*	x	75.0*	63.8*	66.2*	70.0*	63.0*
Cc1cccc(N2CCN(C(=S)NCc3ccco3)CC2)c1C	19.6	-40.7	42.3	55.1*	53.0*	47.7*	x	43.0*
CCOC(=O)c1ccc(NS(=O)(=O)c2ccc(SC)cc2)cc1	40.3*	-22.4	162.7	40.8*	43.1	38.3*	10.9	x
N/C(=N\OC(=O)Nc1ccc(Cl)cc1)c1ncc(C(F)(F)F)cc1Cl	68.8*	-11.3	-10.5	52.8*	75.4*	64.2*	80.4*	73.0*
CCc1ccc2c(c1)C1(NN=C(c3ccc(C)cc3)S1)C(=O)N2 (centres undefined)	40.3*	-73.4	-31.5	92.4*	82.7*	87.9*	10.0	80.8*
CCn1c(=O)c(C(=O)NCc2ccccn2)c(O)c2ccccc21	37.8	-13.2	0.6	44.7*	59.6*	16.0	x	57.8*
COc1ccc(NC(=O)C2C(c3ccccc3)C2(Cl)Cl)cc1 (centres undefined)	18.1	-4.2	85.0	2.1	17.5	x	x	x
NC(=NC(=O)c1ccc(OCC(F)(F)F)nc1)c1ccc(Cl)cc1	17.5	-3.6	-36.6	67.6*	55.9*	48.1*	x	42.5*
COc1cccc(N2CC(O)Cn3c2nc2c3c(=O)[nH]c(=O)n2C)c1 (centres undefined)	-3.6	0.4	1.9	-9.1	1.3	x	x	x
O=C(/C=C/c1ccco1)Nc1ccccc1N1CCCCC1	53.7*	x	3.5	60.9*	41.4	57.8*	50.5*	x
CCc1cccc(CC)c1NC(=O)/C(C#N)=C/c1ccccc1C(F)(F)F	56.6*	74.9	-13.7	41.4*	54.7*	-6.9	13.5	42.0*
CC(=O)N1N=C(c2ccccc2)OC1c1ccc([N+](=O)[O-])s1 (centres undefined)	51.3*	126.9*	x	47.0*	47.1	68.6*	31.6*	x
Cc1ccc(-c2cc(N)nc(-c3ccccc3)c2)cc1	-12.8	-0.3	260.8	-25.8	-2.0	x	x	x
N/C(=N\OC(=O)C12CC3CC(CC(C3)C1)C2)c1ccccc1	78.7*	-36.5	-9.0	64.5*	70.4*	53.7*	77.9*	70.9*
O=S(=O)(c1ccc(-c2ccon2)s1)N1CCN(c2ccccn2)CC1	20.2	-11.6	18.6	11.9	10.6	x	x	x
Cc1ccc2c(c1)C(=O)C(=O)N2CC(=O)OC(C)C	5.6	14.7	-5.0	19.4	14.6	x	x	x
C=CCC1(C(=O)NCCO)CCN(C(=O)OC(C)(C)C)CC1	-12.7	-13.7	-5.6	8.1	-1.7	x	x	x
Cc1ccccc1Oc1nc(-c2ccccn2)nc2ccccc12	42.7*	-7.3	6.0	48.2*	55.8*	27.5	35.8*	48.8*
